{"source": "PubChem BioAssay (EPA / NIEHS)", "note": "Where a structure was tested more than once in an assay, its records may differ in their call. Calls of active or inactive are those of the source. How the source made its calls: active means hit-call score of the fitted dose curve at least 0.9, where 1 is the maximum; inactive means score below 0.9.", "data": [{"assay": "ATG_GRE_CIS: Attagene CIS-FACTORIAL HepG2 Assay for human Glucocorticoid Response Elements (GRE) (AID 2282947)", "settings": "HepG2 GRE cis-reporter, Attagene multiplex mRNA; actives raise or lower the signal", "procedure": "ATG_CIS is a cell-based, multiplexed-readout assay that uses HepG2, a human liver cell line, with measurements taken at 24 hours after chemical dosing in a 24-well plate.ATG_GRE_CIS is one of 52 assay component(s) measured or calculated from the ATG_CIS assay. It is designed to make measurements of mRNA induction, a form of inducible reporter, as detected with fluorescence intensity signals by Reverse transcription polymerase chain reaction (RT-PCR) and Capillary electrophoresis technology.Data from the assay component ATG_GRE_CIS was analyzed into 1 assay endpoint. This assay endpoint, ATG_GRE_CIS, was analyzed with bidirectional fitting relative to DMSO as the negative control and baseline of activity. Using a type of inducible reporter, measures of mRNA for gain or loss-of-signal activity can be used to understand the reporter gene at the transcription factor-level as they relate to the gene NR3C1. Furthermore, this assay endpoint can be referred to as a primary readout, because this assay has produced multiple assay endpoints where this one serves a reporter gene function. To generalize the intended target to other relatable targets, this assay endpoint is annotated to the nuclear receptor intended target family, where the subfamily is steroidal.\nHuman liver HepG2 cells are transiently transfected with multiple reporter transcription units (MRTUs) in 6-well plates using FuGene 6 reagent (Roche; 3 ml FuGene/1 mg DNA). The MRTU constructs are regulated by a cis-regulating element (promoter). […] A major difference between the CIS and TRANS system is that in CIS activities of endogenous TFs are measured, whereas the TRANS assay evaluates changes in activities of exogenous, chimeric NR-Gal4 proteins. […] At the end of 24 hour incubation, total RNA was isolated using TriZol reagent (Invitrogen). The isolated RNA is then reverse-transcribed using oligo(dT) primer and Mo-MLV reverse transcriptase (Invitrogen) with DNAse I (Ambion) treatment for 30 min. The one-tenth of the produced cDNA was amplified by PCR using Taq DNA polymerase (Invitrogen) and two reporter sequence-specific primers. The PCR products were fluorescently labeled by primer extension with 6-arboxyfluorescein (6-FAM) 5'-labeled reporter sequence-specific primer (2 min at 95 C, 20 s at 68 C and 10 min at 72 C) and these products were digested with 5U of HpaI (New England Biolabs) for 2h at 37 C. The fragments were purified using Qiaquick PCR columns (Qiagen), analyzed on an ABI 3130xL genetic analyzer (Applied Biosystems) with peak positions identified by using a set of X-rhodamine (ROX)-labeled MapMarker1000 molecular weight standards (BioVentures). The raw capillary electrophoresis data was processed using Attagraph software (Attagene).", "values": [{"smiles": "COCC(C)OCC(C)O", "note": "(stereo not given)", "outcome": "inactive"}, {"smiles": "CC(C)(C)c1cccc(C(C)(C)C)c1O", "outcome": "inactive"}, {"smiles": "OCCC(F)(F)C(F)(F)C(F)(F)C(F)(F)C(F)(F)C(F)(F)F", "AC50": "133 µM (active)", "outcome": "inactive"}, {"smiles": "Oc1cccc(O)c1", "outcome": "inactive"}, {"smiles": "Cc1ccc(S(=O)(=O)O)c(C)c1", "outcome": "inactive"}, {"smiles": "CCCCCCCCCCCCc1ccccc1S(=O)(=O)O", "outcome": "inactive"}, {"smiles": "O=c1c(-c2ccc(O)cc2)coc2cc(O)ccc12", "outcome": "inactive"}, {"smiles": "CC#C[C@]1(O)CC[C@H]2[C@@H]3CCC4=CC(=O)CCC4=C3[C@@H](c3ccc(N(C)C)cc3)C[C@@]21C", "outcome": "inactive", "AC50": "26.7 µM (active)"}, {"smiles": "CCCCCCCC(=O)O", "outcome": "inactive"}, {"smiles": "CC(C)(C)c1ccc(O)c(C(C)(C)C)c1", "outcome": "inactive"}, {"smiles": "ClC1=C(Cl)C(Cl)(Cl)C(Cl)=C1Cl", "outcome": "inactive"}, {"smiles": "CN1CCN(c2ccccc2/C=C2\\SCCN(c3ccc(Cl)c(Cl)c3)C2=O)CC1", "outcome": "inactive"}, {"smiles": "CCCCC(CC)COC(=O)CCCCC(=O)OCC(CC)CCCC", "note": "(stereo not given)", "outcome": "inactive"}, {"smiles": "CCCCCCCCCCCCN1CCCC1=O", "outcome": "inactive"}, {"smiles": "OC1CCCCC1", "outcome": "inactive"}, {"smiles": "CCC(=C(c1ccc(O)cc1)c1ccc(OCCN(C)C)cc1)c1ccccc1", "AC50": "13.1 µM (active)", "outcome": "inactive"}, {"smiles": "Cc1cc(CCN2CCN(c3nsc4ccccc34)CC2)cc2c1NC(=O)CC2(C)C", "outcome": "inactive"}, {"smiles": "CCCCC(CC)COC(=O)CCCCC(=O)OCc1ccccc1", "note": "(stereo not given)", "outcome": "inactive"}, {"smiles": "CCCCOCCO", "outcome": "inactive"}, {"smiles": "CCCCCCCCCCCCCCCS(=O)(=O)Oc1ccccc1", "outcome": "inactive"}, {"smiles": "NCC(F)(F)C(F)(F)C(F)(F)C(F)(F)C(F)(F)C(F)(F)C(F)(F)F", "outcome": "inactive"}, {"smiles": "CC(=O)CC(C)(C)O", "outcome": "inactive"}, {"smiles": "NC(=O)N1C(=O)C(C(=O)c2cc(Cl)cs2)c2cc(F)c(Cl)cc21", "note": "(stereo not given)", "outcome": "inactive"}, {"smiles": "FC(F)(I)C(F)(F)C(F)(F)C(F)(F)C(F)(F)C(F)(F)I", "AC50": "18.1 µM (active)"}, {"smiles": "C=C(C)C(=O)OCCC(F)(F)C(F)(F)C(F)(F)C(F)(F)C(F)(F)C(F)(F)F", "outcome": "inactive"}, {"smiles": "c1ccc2c(c1)ccc1ccccc12", "outcome": "inactive"}, {"smiles": "O=C(O)Cc1cc(I)c(Oc2cc(I)c(O)c(I)c2)c(I)c1", "outcome": "inactive", "AC50": "17.2 µM (active)"}, {"smiles": "CC1=C(/C=C/C(C)=C/C=C/C(C)=C/C(=O)O)C(C)(C)CCC1", "outcome": "inactive"}, {"smiles": "COC(=O)CCCCC(=O)OC", "outcome": "inactive"}, {"smiles": "CCCOC(=O)c1ccc(O)cc1", "outcome": "inactive"}, {"smiles": "CC(C)(C)CC(C)(C)c1ccc(O)c(-n2nc3ccccc3n2)c1", "outcome": "inactive"}, {"smiles": "COCC(C)O", "note": "(stereo not given)", "outcome": "inactive"}, {"smiles": "OC1CCC(C2CCCCC2)CC1", "note": "(stereo not given)", "outcome": "inactive"}, {"smiles": "NC(=O)N(O)[C@@H]1C=C[C@H](Oc2cccc(Oc3ccc(F)cc3)c2)C1", "outcome": "inactive"}, {"smiles": "CC[C@H](c1ccc(O)cc1)[C@@H](CC)c1ccc(O)cc1", "outcome": "inactive"}, {"smiles": "Cc1oc(-c2ccccc2)nc1CCOc1ccc(C[C@H](Nc2ccccc2C(=O)c2ccccc2)C(=O)O)cc1", "outcome": "inactive"}]}]}
